Laboratory results reported in the supplement of paper PMC11006884.
Targets with a hit are over-represented here; the source holds about 6,500 in all. About 2% of all pairs of compound and target were hits.

compound: COC(=O)C#Cc1ccccc1 [methyl 3-phenylpropiolate]; assay: log2 ratio of iodoacetamide-alkyne labeling of the cysteine site, DMSO over compound (competition); higher = stronger covalent engagement of the cysteine by the compound, active = 1 or more; settings: 500 µM; treatment time 1 h; system: HEK293T cell lysate
Outline: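 The log2 competition ratio per cysteine is defined as mean reporter intensity in control channels over mean reporter intensity in compound channels. Lysate from HEK293T cells (2 mg/mL) received electrophile (500 µM) or vehicle for 1 h at ambient temperature, followed by iodoacetamide alkyne for 1 h. Samples were clicked to sCIP-TMT reagents, pooled, trypsin-digested overnight at 37 °C, streptavidin-enriched, acid-eluted and run on Orbitrap Eclipse LC-MS/MS with FAIMS, with quantification in FragPipe. Three replicates with duplicate channels were used, and any cysteine quantified in only one replicate was excluded.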

UniProt Q92503, sequence (Q92503 whole entry): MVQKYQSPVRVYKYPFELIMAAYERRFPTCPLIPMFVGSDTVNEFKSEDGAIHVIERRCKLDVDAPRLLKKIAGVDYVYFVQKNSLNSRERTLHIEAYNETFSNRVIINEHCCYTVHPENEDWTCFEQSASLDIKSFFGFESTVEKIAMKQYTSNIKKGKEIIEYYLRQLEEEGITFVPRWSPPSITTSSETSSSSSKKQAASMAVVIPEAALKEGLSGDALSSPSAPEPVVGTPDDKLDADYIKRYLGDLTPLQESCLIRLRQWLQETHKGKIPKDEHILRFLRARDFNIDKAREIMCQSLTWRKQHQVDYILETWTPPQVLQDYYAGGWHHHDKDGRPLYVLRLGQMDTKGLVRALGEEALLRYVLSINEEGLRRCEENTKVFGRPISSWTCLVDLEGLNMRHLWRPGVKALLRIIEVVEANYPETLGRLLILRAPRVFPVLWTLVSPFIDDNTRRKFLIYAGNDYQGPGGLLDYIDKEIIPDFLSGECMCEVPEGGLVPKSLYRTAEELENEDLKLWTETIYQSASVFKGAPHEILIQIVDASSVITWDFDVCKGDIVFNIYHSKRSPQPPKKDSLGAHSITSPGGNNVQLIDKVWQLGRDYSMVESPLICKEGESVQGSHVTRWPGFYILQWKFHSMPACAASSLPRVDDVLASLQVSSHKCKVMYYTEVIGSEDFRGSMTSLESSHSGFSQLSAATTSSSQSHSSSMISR
UniProt Q99439, sequence (Q99439 whole entry, looked up): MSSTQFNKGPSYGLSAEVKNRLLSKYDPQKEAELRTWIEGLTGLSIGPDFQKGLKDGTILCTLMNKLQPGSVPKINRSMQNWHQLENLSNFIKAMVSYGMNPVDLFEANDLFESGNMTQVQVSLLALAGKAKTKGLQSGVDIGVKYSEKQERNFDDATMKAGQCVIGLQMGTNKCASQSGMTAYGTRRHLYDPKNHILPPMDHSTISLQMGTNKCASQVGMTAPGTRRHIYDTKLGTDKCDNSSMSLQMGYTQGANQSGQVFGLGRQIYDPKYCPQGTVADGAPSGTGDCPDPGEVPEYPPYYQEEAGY
UniProt Q6UB35, sequence (Q6UB35 whole entry, looked up): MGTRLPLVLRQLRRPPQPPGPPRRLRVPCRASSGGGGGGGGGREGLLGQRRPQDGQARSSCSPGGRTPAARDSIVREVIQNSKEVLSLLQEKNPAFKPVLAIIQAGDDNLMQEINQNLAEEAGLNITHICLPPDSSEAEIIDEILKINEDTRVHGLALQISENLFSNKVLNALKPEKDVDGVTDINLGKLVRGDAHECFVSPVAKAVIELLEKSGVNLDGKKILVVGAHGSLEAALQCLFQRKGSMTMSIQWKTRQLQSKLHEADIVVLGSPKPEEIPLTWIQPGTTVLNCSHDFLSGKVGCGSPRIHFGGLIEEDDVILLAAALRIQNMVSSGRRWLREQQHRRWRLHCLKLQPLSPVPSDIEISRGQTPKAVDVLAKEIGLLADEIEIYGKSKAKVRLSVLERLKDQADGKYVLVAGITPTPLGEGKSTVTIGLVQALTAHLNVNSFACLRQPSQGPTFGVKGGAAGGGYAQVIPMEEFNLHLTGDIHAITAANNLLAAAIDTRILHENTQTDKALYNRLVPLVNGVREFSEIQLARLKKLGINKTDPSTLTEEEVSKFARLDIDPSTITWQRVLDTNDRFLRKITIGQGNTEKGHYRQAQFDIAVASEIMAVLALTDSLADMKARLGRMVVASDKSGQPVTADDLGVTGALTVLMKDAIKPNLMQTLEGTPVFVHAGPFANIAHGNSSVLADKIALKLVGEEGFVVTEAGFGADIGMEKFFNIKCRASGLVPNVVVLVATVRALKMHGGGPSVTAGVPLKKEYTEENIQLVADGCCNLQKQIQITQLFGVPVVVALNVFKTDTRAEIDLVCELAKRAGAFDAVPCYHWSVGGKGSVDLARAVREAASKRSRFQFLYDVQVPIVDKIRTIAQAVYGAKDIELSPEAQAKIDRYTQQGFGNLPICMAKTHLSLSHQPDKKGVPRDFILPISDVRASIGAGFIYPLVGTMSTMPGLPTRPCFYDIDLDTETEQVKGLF
UniProt Q86VP6, sequence (Q86VP6 whole entry, looked up): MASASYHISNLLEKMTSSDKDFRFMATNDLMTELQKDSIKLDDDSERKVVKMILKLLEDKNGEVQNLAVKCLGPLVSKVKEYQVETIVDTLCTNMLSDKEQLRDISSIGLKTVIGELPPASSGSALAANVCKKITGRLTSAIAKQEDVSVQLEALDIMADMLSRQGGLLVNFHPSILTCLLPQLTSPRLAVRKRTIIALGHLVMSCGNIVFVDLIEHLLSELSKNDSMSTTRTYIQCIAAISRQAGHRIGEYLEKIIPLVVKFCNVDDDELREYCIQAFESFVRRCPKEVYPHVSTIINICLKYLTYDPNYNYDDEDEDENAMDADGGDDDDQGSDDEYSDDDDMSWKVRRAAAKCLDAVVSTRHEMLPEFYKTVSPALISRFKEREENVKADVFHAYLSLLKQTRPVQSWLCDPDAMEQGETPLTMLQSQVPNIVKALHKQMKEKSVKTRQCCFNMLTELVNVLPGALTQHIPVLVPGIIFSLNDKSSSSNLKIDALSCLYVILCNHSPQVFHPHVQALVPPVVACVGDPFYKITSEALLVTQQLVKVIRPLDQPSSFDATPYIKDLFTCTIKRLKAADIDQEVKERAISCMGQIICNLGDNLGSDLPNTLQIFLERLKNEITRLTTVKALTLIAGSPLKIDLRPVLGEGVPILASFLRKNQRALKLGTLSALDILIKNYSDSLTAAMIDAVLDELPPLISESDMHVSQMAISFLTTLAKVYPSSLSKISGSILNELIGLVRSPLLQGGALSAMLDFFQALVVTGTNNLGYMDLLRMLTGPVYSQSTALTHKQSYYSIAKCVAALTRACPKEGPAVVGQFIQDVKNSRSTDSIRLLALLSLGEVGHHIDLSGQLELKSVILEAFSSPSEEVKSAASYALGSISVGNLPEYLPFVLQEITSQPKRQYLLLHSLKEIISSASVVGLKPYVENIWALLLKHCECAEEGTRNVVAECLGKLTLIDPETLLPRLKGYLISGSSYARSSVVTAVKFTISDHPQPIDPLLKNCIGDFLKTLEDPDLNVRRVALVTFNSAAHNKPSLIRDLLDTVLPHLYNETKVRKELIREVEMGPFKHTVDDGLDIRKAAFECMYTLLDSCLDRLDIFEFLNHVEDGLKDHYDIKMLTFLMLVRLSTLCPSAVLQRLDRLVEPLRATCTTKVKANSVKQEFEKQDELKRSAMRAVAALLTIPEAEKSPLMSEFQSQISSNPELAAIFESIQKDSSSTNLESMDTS
UniProt Q9BRF8, sequence (Q9BRF8 whole entry): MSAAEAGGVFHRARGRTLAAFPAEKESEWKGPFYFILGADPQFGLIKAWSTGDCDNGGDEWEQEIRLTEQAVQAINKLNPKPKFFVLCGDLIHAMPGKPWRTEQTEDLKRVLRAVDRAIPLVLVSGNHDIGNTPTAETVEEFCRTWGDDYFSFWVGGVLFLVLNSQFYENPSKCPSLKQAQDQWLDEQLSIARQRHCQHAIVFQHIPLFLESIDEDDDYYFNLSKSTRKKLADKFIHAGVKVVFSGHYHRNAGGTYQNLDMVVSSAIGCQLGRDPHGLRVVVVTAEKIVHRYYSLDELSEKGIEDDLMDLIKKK
UniProt Q7Z7L1, sequence (Q7Z7L1 whole entry, looked up): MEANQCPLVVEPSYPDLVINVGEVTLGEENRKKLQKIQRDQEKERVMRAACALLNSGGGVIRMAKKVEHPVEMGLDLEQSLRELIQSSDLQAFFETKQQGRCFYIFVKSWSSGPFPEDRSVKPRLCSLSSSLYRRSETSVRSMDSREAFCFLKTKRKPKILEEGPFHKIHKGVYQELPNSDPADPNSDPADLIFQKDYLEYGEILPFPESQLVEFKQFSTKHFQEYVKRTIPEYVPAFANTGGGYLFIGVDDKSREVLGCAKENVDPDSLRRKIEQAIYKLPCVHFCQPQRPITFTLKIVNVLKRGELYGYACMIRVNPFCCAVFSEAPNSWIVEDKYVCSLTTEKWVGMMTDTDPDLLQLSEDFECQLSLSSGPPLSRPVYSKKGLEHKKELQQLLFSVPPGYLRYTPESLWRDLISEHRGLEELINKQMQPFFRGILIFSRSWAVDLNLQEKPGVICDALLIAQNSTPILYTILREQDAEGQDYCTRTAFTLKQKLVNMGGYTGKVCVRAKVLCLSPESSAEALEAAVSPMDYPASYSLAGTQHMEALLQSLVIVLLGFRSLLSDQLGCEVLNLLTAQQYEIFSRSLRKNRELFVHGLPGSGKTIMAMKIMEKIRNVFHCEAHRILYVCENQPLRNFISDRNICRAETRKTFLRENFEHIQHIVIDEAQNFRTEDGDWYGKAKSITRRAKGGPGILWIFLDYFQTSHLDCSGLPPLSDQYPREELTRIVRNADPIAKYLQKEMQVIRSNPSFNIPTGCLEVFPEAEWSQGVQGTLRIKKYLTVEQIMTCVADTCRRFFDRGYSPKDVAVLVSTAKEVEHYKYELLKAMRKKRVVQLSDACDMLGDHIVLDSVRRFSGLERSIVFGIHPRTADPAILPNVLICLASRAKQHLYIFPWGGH
UniProt Q8IWS0, sequence (Q8IWS0 whole entry, looked up): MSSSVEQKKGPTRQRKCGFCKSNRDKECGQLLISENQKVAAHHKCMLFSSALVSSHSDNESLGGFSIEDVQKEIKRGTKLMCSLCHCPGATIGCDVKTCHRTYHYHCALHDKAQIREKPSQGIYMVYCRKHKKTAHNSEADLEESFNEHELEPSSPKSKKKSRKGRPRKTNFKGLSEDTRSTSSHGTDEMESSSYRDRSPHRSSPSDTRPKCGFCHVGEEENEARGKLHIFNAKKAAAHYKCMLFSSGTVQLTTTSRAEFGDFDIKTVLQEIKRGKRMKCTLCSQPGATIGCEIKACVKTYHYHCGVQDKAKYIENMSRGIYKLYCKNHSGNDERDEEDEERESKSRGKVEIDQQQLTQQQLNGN

| Target | log2 ratio of iodoacetamide-alkyne labeling |
| --- | --- |
| PHF6 C28 (UniProt Q8IWS0) | 0.287 (inactive) |
| PARG C515 (UniProt Q86W56) | 1.16 (active) |
| ZGPAT C377 (UniProt Q8N5A5) | 0.342 (inactive) |
| MTHFD1L C291 (UniProt Q6UB35) | 0.126 (inactive) |
| UniProt Q96HE7_C241 | 0.0793 (inactive) |
| UniProt Q69YQ0_C79 | 0.787 (inactive) |
| PDLIM5 C446 (UniProt Q96HC4) | 0.0755 (inactive) |
| SEC14L1 C258 (UniProt Q92503) | 0.208 (inactive) |
| CPPED1 C54 (UniProt Q9BRF8) | 1.01 (active) |
| CNN2 C175 (UniProt Q99439) | 1.04 (active) |
| DDX1 C110 (UniProt Q92499) | 0.315 (inactive) |
| SLFN11 C126 (UniProt Q7Z7L1) | 0.146 (inactive) |
| CAND1 C275 (UniProt Q86VP6) | -0.226 (inactive) |
